High-throughput results (PubChem)
ST2 inh – blocks human ST2 binding to IL-33. Q01638. AlphaLISA ST2-Fc/biotin-IL-33 interaction, 1 h. inhibition, % for hits at 17 µM. 2.3% of 78,000 active. AID 1259354; in the data active = inhibition above about 30%
Target sequence (Q01638 whole entry, looked up): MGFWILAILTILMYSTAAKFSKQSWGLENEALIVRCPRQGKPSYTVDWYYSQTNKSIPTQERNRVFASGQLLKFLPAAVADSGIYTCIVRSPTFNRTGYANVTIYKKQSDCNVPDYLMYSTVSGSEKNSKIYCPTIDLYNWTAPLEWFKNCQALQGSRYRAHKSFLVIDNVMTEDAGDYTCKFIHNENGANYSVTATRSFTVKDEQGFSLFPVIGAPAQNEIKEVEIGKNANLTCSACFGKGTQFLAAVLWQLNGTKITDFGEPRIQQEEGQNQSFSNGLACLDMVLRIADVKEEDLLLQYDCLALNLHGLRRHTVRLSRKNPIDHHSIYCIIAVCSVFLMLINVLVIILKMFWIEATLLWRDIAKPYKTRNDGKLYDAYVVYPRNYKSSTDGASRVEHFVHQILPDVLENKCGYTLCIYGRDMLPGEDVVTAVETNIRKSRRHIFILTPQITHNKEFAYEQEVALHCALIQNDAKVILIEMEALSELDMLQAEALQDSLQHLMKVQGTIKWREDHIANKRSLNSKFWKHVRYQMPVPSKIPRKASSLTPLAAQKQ
* = called active by the depositor; i = inactive; ! = a repeat was not active. This excerpt belongs to a sample that is enriched for hits.

SMILES	ST2 inh
CN(Cc1ccsc1)Cc1nc(-c2cccc(Cl)c2)no1	i
O=C(Nc1ccc([N+](=O)[O-])cc1Cl)c1cc(I)ccc1Cl	31%*
OCC1(CCCc2ccccc2)CCN(C2CCN(c3ccccc3)CC2)CC1	i
CN1C[C@@H](NC(=O)Nc2cccc(C#N)c2)C[C@H]1c1nc(-c2ccc(Cl)cc2)no1	i
COc1ccccc1N1CCN(C(=O)c2cc(OC)c(OC)c(OC)c2)CC1	i
COc1ccc2nc3oc(C(=O)Nc4ccc(OC)c(Cl)c4)cc3cc2c1	37%*
Cc1nnsc1CN(C)Cc1cccn1S(=O)(=O)c1ccccc1	i
Cc1ccc2c(C(=O)CN3CCOCC3)c(C)[nH]c2c1	32%*
COc1ccccc1-c1nc2sc3c(c2c(=O)[nH]1)CCCC3	i
c1cnc(-c2cc(NC3CCNCC3)nc3[nH]ccc23)cn1	33%*
COc1cc(-c2ccc(NC(C)=O)c(OC)c2)ccc1NC(C)=O	i
C=CCOC(=O)C1=C(C)OC(N)=C(C#N)C1c1ccccc1Cl (stereo not drawn)	i
O=S(=O)(Nc1ccccc1CO)c1ccc(Cl)cc1	i
Cc1cccn2c(=O)c3cc(C(=O)Nc4ccc5c(c4)OCCO5)n(C)c3nc12	i
COc1ccc(OCCOc2ccc(OC)cc2)cc1	i
CN(C)c1ccc(/C=C/c2ccnc3ccccc23)cc1	43%*
CNc1nc(N2CCOC(C(F)(F)F)C2)ncc1F (stereo not drawn)	i
CC(C)CN(CC(C)C)S(=O)(=O)c1ccc2c(c1)NC(=O)CC(=O)N2	i
Cc1nnc2n1N=C(c1ccc(Br)cc1)CS2	i
COc1ccccc1NC(=O)C(Cc1ccccc1)N1C(=O)c2ccccc2C1=O (stereo not drawn)	i
COc1cc([N+](=O)[O-])cc(C=Nc2ccc3oc(-c4ccccc4C)nc3c2)c1O	i
COc1cc(OC)cc(C(=O)Nc2nc3ccc4sc(C)nc4c3s2)c1	i
Cc1occc1C(=O)N(C)C(Cc1ccccc1F)C1CCN(C(=O)[C@H]2C[C@@H]3C=C[C@H]2C3)CC1 (stereo partly drawn)	i
COc1cc(CN(C)C2CCN(C)CC2)cc([N+](=O)[O-])c1O	i
COc1cc(C(=O)N2CC[C@@H](c3sccc3C)[C@H](O)C2)nc(OC)n1	i
SMILES	ST2 inh
Cc1cc(C)c2c(C)nn(C3CCOC(C)(C)C3)c2n1 (stereo not drawn)	i
CC1=CC[C@@H]2CN(C(=O)CSc3nnnn3C)C[C@@H]2C1	i
O=C(c1ccccc1)c1c[nH]c2c(F)cc(F)cc2c1=O	i
O=c1c2ccccc2ncn1CCOCCOc1ccc(Cl)c(Cl)c1	i
CC(CS(=O)(=O)c1ccc(N)cc1)N1CCCCC1 (stereo not drawn)	i
CC(=O)OCCn1nc(C)c2ccccc2c1=O	i
O=C(NCc1cccc(Cl)c1)c1cnn2c(C(F)(F)F)cc(-c3ccco3)nc12	i
O=C1CN(C(=O)c2nn(Cc3ccccc3)c3c2CN(C(=O)CCc2cccs2)CC3)CCN1	i
Cn1ccnc1-c1nccn1-c1ccc2c(c1)CCC2	i
CCC(c1ccccc1)c1nc(-c2cccc([N+](=O)[O-])c2)no1 (stereo not drawn)	30%*
C=CCN1C(=O)NC(=O)/C(=C/c2cccc(OCc3ccccc3Cl)c2)C1=O	i
COc1ccccc1C(=O)Nc1c2c(nn1-c1ccc(F)cc1)CS(=O)C2 (stereo not drawn)	i
Cn1c2ccccc2c2nnc(SCC(=O)NCc3ccco3)nc21	i
COC(=O)c1cc(NS(=O)(=O)c2cccc3cccnc23)cc(C(=O)OC)c1	i
CCOc1ccc(N2CN=c3s/c(=C/c4cccs4)c(=O)n3C2)cc1	i
COc1ccc(NC(=O)CC2CCCCC2)c([N+](=O)[O-])c1	40%*
CCCOc1ccc(-c2nc3s/c(=C\c4ccco4)c(=O)n3n2)cc1	i
CC[C@H]1CN(C(=O)C(C)(C)C)CC[C@H]1CC(=O)NCCOC	i
CCC1(C)Cc2c(sc3nc(SC)n(-c4ccc(OC)cc4)c(=O)c23)CO1 (stereo not drawn)	i
CCN(CC)CCNC(=O)c1cc2c(=O)oc3ccccc3c2s1	i
Cc1ccc(CNC(=O)NCCc2nc3cccnc3n2Cc2ccc(C)cc2)cc1	i
Cc1c(C#N)c2ccccc2n1CC(=O)NCC1CCCO1 (stereo not drawn)	i
Cc1ccc2nc(SCC(=O)c3ccc4c(c3)OCO4)[nH]c2c1	i
CCC1CCCCN1CCCNC(=O)c1cc2cc3ccc(Cl)cc3nc2o1 (stereo not drawn)	i
COc1ccc(CNC(=O)c2ccc(Nc3cc(-c4ccccc4)ncn3)cc2)cc1	i
SMILES	ST2 inh
CS(=O)CCC(C(=O)O)N1C(=O)c2ccccc2C1=O (stereo not drawn)	38%*!
CC/C=C\CCO[C@@H]1O[C@H](CO)[C@@H](O)[C@H](O)[C@H]1O	31%*
Cc1[nH]c2ccc(Cl)cc2c(=O)c1CN1CCOCC1	i
CCN(CC)S(=O)(=O)c1ccc(-c2csc(=Nc3ccc(F)cc3)n2CCCO)cc1	43%*
Nc1c(C(=O)Nc2ccccc2)sc2nc3c(cc12)CCCCC3	i
Cc1nn(C(=O)c2ccco2)c(C)c1Sc1ccccc1	i
Cc1cccn2c(=O)c3cc(C(=O)NCCCc4ccccc4)n(C)c3nc12	i
COc1cc(Br)cc(/C=C/c2ccc3cccc(O)c3n2)c1O	38%*
Cc1ccc2c(c1)C(O)(C1COC(C)(C)CC1=O)C(=O)N2 (stereo not drawn)	i
COc1ccc(CC(=O)Nc2ccccc2[N+](=O)[O-])cc1OC	i
COCCCNC(=O)c1cccn2c(=O)c3cc4ccccc4cc3nc12	30%*
COc1ccc(I)c(OC)c1	i
CC(=O)c1ccc(NC(=O)c2cccc(Cl)c2)cc1	i
COC(=O)[C@H](Cc1ccc(OC)cc1)NC(=O)[C@@H]1CN(C(=O)NC(C)C)CCN1C(=O)NC(C)C	i
COc1ccc2nc3oc(C(=O)NCCC(C)C)cc3cc2c1	i
COc1ccc(C(=O)Nc2cccc(-c3nc4cc(C)ccc4o3)c2)cc1[N+](=O)[O-]	i
COc1ccc(Cc2nnc(NC3CCCCC3)[nH]c2=O)cc1	i
CC(=O)n1c2ccccc2c2c1c1ccccc1n2C	i
COc1cccc(/C=C2/C(=O)NN(c3ccccc3)C2=O)c1OC	i
CC(=O)n1c2ccccc2c2cc([N+](=O)[O-])ccc21	i
Cc1nnsc1CN(C)C(=O)c1ccccc1-c1ncn[nH]1	i
CN(C)c1ccc(C=C2c3cc([N+](=O)[O-])cc([N+](=O)[O-])c3-c3c2cc([N+](=O)[O-])cc3[N+](=O)[O-])cc1	42%*
COc1ccc(-c2csc(/C(C#N)=C\c3ccc(F)cc3)n2)cc1OC	i
CCN(CC)C(=O)c1ccc([N+](=O)[O-])o1	i
